Molecules are shown by their SMILES. Results filed as inconclusive are left out. Calls of active or inactive are those of the source. Unless noted, the call rests on the fitted dose curve; in most records, active means well fitted inhibition curve with a large enough effect; inconclusive means small, poorly fitted or top-dose-only effect; inactive means no such curve, though single readings can be large or run the other way.

Chain of Cytochrome P450 2D6 (Homo sapiens) (P10635 whole entry, looked up): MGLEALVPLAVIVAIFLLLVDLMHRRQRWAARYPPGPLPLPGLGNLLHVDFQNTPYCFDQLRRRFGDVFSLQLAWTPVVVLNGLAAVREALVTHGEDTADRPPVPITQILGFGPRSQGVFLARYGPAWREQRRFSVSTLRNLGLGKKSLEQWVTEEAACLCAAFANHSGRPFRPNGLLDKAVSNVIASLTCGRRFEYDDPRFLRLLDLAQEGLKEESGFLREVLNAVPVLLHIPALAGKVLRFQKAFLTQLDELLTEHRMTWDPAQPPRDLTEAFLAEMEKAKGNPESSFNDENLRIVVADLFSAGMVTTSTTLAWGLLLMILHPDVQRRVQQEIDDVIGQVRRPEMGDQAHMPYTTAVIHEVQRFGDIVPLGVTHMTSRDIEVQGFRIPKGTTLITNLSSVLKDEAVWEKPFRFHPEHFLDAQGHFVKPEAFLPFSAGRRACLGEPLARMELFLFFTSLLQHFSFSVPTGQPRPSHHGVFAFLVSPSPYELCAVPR
Chain of Cytochrome P450 2C19 (Homo sapiens) (P33261 whole entry, looked up): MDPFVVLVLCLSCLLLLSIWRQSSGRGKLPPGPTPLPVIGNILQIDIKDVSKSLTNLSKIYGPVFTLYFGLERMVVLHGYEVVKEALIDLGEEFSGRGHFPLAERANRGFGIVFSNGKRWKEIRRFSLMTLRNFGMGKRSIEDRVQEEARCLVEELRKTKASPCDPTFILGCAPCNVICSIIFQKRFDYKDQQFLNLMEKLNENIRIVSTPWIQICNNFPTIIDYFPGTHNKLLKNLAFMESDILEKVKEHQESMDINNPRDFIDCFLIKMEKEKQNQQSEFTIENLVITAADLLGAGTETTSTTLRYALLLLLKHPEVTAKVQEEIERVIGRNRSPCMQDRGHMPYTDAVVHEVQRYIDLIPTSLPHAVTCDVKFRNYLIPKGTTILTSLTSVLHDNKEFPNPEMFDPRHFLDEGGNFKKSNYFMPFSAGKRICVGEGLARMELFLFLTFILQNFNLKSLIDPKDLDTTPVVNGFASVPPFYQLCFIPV

One test addresses Cytochrome P450 2D6 (Homo sapiens) (UniProt P10635). In words: qHTS Assay for Inhibitors and Substrates of Cytochrome P450 2D6 (AID 891). Further: nearly all actives have a fitted effect of over 60% in size. Further: potency means the concentration at half of the fitted maximal effect. The settings on record: recombinant CYP2D6, luciferin-ME EGE luminescence; series mostly up to 11.4 µM. In outline: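 Human CYP2D6 (5 nM) with 30 uM Luciferin-ME EGE (at Km) in 100 mM KPO4, compound preincubated 10 min, then NADPH regeneration system for 60 min at room temperature. Luciferin read by luminescence; normalized to 1.43 uM quinidine.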
Background: In qHTS, concentration-response curves come from the screen itself.
As for `CC(=O)c1c(O)c(C)c(O)c(Cc2c(O)c3c(c(C(=O)/C=C\c4ccccc4)c2O)OC(C)(C)C=C3)c1O`, the Potency entry is “inactive”.

As to `CN[C@H]1[C@H](C)O[C@@H](O[C@@H]2C/C=C(/C)C/C(C)=C\C=C/CC[C@@H](C)CNC(=O)/C=C\C=C/[C@H]2C)C[C@@H]1O`, the Potency entry is “inactive”.

For the compound `N=C(N)SCc1ccc(Cl)c2ccccc12` (tested in a mixture with another compound), the Potency is 3160 nM (active).

For the compound `COc1ccc2c(c1)[C@]13CCCC[C@@H]1[C@H](C2)NCC3`, the Potency is 6310 nM (active).

In the case of `C[C@H](CC(C#N)(c1ccccc1)c1ccccc1)N1CCCCC1`, the Potency was 2510 nM (active).

Test system in another test: not listed separately
In words: qHTS Assay for Identification of Small Molecule Antagonists for NFkB Signaling Pathway (AID 895; active means well fitted inhibition curve with a large enough effect in the signal ratio, with a control signal flat, not every such curve was filed as active; the % refers to the signal ratio; further: potency means the concentration at half of the fitted maximal effect). The conditions noted are these: NFkB beta-lactamase reporter cells, FRET ratio 460/530; series mostly up to 38.3 µM. In outline: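 NFkB-bla ME-180 cervical carcinoma cells with beta-lactamase reporter under NFkB response element; compounds added, then TNF alpha at 10 pM final (EC50), 5 h at 37 C. LiveBLAzer substrate 2 h, room temperature; emission 460/530 nm at 405 nm excitation.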
With `C[C@@]12CC[C@H]3[C@@H](CC=C4C[C@H](OS(=O)(=O)O)CC[C@]43C)[C@H]1CCC2=O`, the Potency entry is “inactive”.

For `COc1ccc2c(c1O)-c1cccc3c1[C@H](C2)N(C)CC3`, the Potency result was “inactive”.

Consider `CC(=O)c1c(O)c(C)c(O)c(Cc2c(O)c3c(c(C(=O)/C=C\c4ccccc4)c2O)OC(C)(C)C=C3)c1O`, for which the Potency was 794 nM (active).

On to `CCNC(=O)[C@@H]1O[C@@H](n2cnc3c(N)ncnc32)[C@@H](O)[C@H]1O`, for which the Potency result was “inactive”.

Another test concerns the target Cytochrome P450 2C19 (Homo sapiens) (UniProt P33261). In words: qHTS Assay for Inhibitors and Substrates of Cytochrome P450 2C19 (AID 899). Further: nearly all actives have a fitted effect of over 60% in size. Further: potency means the concentration at half of the fitted maximal effect. The settings on record: recombinant CYP2C19, luciferin-H EGE luminescence; series mostly up to 11.4 µM. In outline: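 In 50mM KPO4, the reaction held 5nM enzyme and KM-level (10uM) Luciferin-H EGE; it ran 60 min at 37C after NADPH regeneration and a 10 min compound preincubation. Luminescence values were scaled to 57uM ketoconazole as complete inhibition.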
Regarding `CCOC(=O)[C@@H]1[C@@H]2c3ccccc3-c3ccccc3[C@H]2C[C@H]1O`, the Potency was 2000 nM (active).

Take `CC(=O)c1c(O)c(C)c(O)c(Cc2c(O)c3c(c(C(=O)/C=C\c4ccccc4)c2O)OC(C)(C)C=C3)c1O`: the Potency was 2000 nM (active).

Turning to `CN[C@H]1[C@H](C)O[C@@H](O[C@@H]2C/C=C(/C)C/C(C)=C\C=C/CC[C@@H](C)CNC(=O)/C=C\C=C/[C@H]2C)C[C@@H]1O`, the Potency result is “inactive”.

For `C[C@@]12CC[C@H](O)C[C@@H]1CC[C@@H]1[C@@H]2CC[C@@]2(C)[C@@H](C3=CC(=O)OC3)[C@H](O)C[C@]12O`, the Potency result was “inactive”.

For `Cc1ccc(NC(=[OH+])c2cc3ccccc3cc2O)c(C)c1.Cc1ccc(NC(=[OH+])c2cc3ccccc3cc2O)c(C)c1.[Ni]`, the Potency was 2000 nM (active).

On to `CCNC(=O)[C@@H]1O[C@@H](n2cnc3c(N)ncnc32)[C@@H](O)[C@H]1O`, for which the Potency result was “inactive”.

Consider `O=C(O)C[O][Sb][O]CC(=O)O`, for which the Potency entry was “inactive”.

`C[Se]C[C@@H](N)C(=O)O`: the Potency result is “inactive”.

Test system in another test: not listed separately
In words: qHTS Assay for Identification of Small Molecule Agonists for Hypoxia Response Element Signaling Pathway (AID 914; active means well fitted activation curve with a large enough effect in the signal ratio, with a control signal flat, not every such curve was filed as active; the % refers to the signal ratio; further: % of control where 0% means no effect). The conditions noted are these: ME-180 (cervical carcinoma) HRE-bla reporter, beta-lactamase ratio, CoCl2, 17 h; hits give high values. In a few lines:
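In Opti-MEM containing 0.5% dialyzed FBS and 10 mM HEPES, ME-180 HRE-bla cells received a compound titration and EC50 CoCl2. They were incubated 17 hours, then CCF4-loaded 2.5 hours at room temperature before ratio reading.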
Turning to `COc1cc2c(cc1OC)[C@@]13CCN4C=C5CCO[C@H]6CC(=O)N2[C@@H]1[C@@H]6[C@H]5C[C@H]43`, the activation is -4.7% (inactive).

For the compound `C[C@]12CC[C@@H]3[C@H](CCC4=CC(=O)CC[C@]43C)[C@]1(O)CC[C@@]2(O)C(=O)CO`, the activation is 7.15% (inactive).

In the case of `C[C@H](CC(C#N)(c1ccccc1)c1ccccc1)N1CCCCC1`, the activation was 4.33% (inactive).

On to `NC(=O)CN1C[C@@H](O)CC1=O`, for which the activation is 9.85% (inactive).
